Inconclusive results are not listed. Active and inactive are the calls of the source. Unless noted, calls follow the shape of the dose curve; as a rule, active = well fitted curve in the direction sought with a large enough effect; inconclusive = small, poorly fitted or top-dose-only effect, or another doubt; inactive = no such curve, though single readings can be large; an effect the other way counts as inactive or inconclusive.
Legend:
[1] = Cellular Toxicity (caspase-3) HepG2 (AID 654);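 also: cells exposed to compound for 16 hours before reading; 0% = DMSO alone and 100% = caspase signal from 100 µM tamoxifen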
How it was run: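 HepG2 cells (1500/well) were treated 16 h at 37 °C in complete medium, then caspase 3/7 activity was read by Caspase-Glo luminescence. Data were normalized to DMSO and 100 uM tamoxifen; AC50 came from Hill-equation fits of qHTS concentration-response.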

[2] = Cellular Toxicity (caspase-3) Jurkat (AID 655);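 also: cells exposed to compound for 16 h at 37 °C before reading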
How it was run: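 Caspase 3/7 activation is scored as increased luminescence in Jurkat cells cultured with compound for 16 hours in complete medium. AC50 values come from Hill fits of qHTS concentration-response data normalized to DMSO and 100 uM tamoxifen controls.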

[3] = Cellular Toxicity (caspase-3) HUV-EC-C (AID 656);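 also: 0% = DMSO basal and 100% = 100 µM tamoxifen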
How it was run: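 Read-out: luminescence proportional to caspase 3/7 activity, measured 20 min after adding Caspase-Glo 3/7 reagent. Cells (HUV-EC-C) had received compound for 16 hr at 37°C. Increases relative to DMSO and 100 uM tamoxifen gave concentration-response AC50 values.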

[4] = Cellular Toxicity (caspase-3) BJ (AID 658);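 also: 0% = DMSO basal and 100% = 10 µM staurosporine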
How it was run: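 Luminescent aminoluciferin-substrate cleavage reports caspase 3/7 activity in normal human BJ fibroblasts after 16 hr compound exposure at 37 °C. Normalized to DMSO (basal) and 10 uM staurosporine (100%); AC50 from Hill fit of concentration-response.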

[5] = Cellular Toxicity (caspase-3) MRC-5 (AID 659);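 also: 0% = DMSO basal and 100% = 10 µM staurosporine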
How it was run: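 Luminescence from caspase-cleaved aminoluciferin substrate (Caspase-Glo 3/7, 1 hr RT) reports caspase 3/7 activity in MRC-5 lung fibroblasts after 16 hr compound exposure. Normalized to DMSO basal and 10 uM staurosporine as 100%; AC50 from Hill fits.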

[6] = Cellular Toxicity (caspase-3) Mesangial (AID 660);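 also: cells exposed to compound for 16 h before the caspase read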
How it was run: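 Human renal glomerular mesangial cells, 1000/well, 5 h at 37 C before 16 h compound treatment. Caspase-Glo 3/7 luminescence after 20 min; normalized to DMSO and 100 uM tamoxifen, AC50 from Hill fit.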

[7] = Cellular Toxicity (caspase-3) SK-N-SH (AID 661);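 also: 0% = DMSO basal and 100% = 10 µM staurosporine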
How it was run: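 Human SK-N-SH neuroblastoma cells, 1500/well, were exposed to compounds for 16 hours at 37 °C. Caspase-Glo 3/7 luminescence was normalized to DMSO (basal) and 10 uM staurosporine (100%), and AC50 came from a Hill fit.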

[8] = Cellular Toxicity (caspase-3) H-4-II-E (AID 663);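 also: cells exposed to compound for 16 hr before readout; 0% = DMSO basal and 100% = 100 µM tamoxifen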
How it was run: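 Luminescence from caspase-cleaved aminoluciferin substrate, read 20 min after reagent addition, reports caspase 3/7 activation in rat H-4-II-E cells after 16 hr compound exposure. Normalized to DMSO (basal) and 100 uM tamoxifen (100%); AC50 from Hill fits.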

[9] = Cellular Toxicity (caspase-3) Hek293 (AID 664);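 also: cells exposed to compound for 16 h at 37 °C before readout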
How it was run: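 HEK293 cells in complete medium treated 16 h at 37 °C, then Caspase-Glo 3/7 luminescence read after 20 min at room temperature. Normalized to DMSO and 100 uM tamoxifen; AC50 from Hill fit of concentration-response.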

[10] = Cellular Toxicity (caspase-3) N2a (AID 665);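 also: compound exposure lasted 16 h at 37 °C before readout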
How it was run: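 Mouse N2a neuroblastoma cells, 1500 per well, treated 16 h at 37 °C in complete medium; caspase-3/7 activity by Caspase-Glo luminescence after 1 h. Normalized to DMSO and 10 uM staurosporine; AC50 from Hill fits.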

[11] = Cellular Toxicity (caspase-3) NIH 3T3 (AID 666);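 also: 0% = DMSO basal and 100% = 100 µM tamoxifen stimulation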
How it was run: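 Mouse NIH 3T3 fibroblasts (1000/well) treated 16 h at 37 C; caspase-3/7 activity measured by Caspase-Glo 3/7 luminescence after 20 min. Normalized to DMSO and 100 uM tamoxifen; AC50 from Hill fits.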

[12] = target: Cytochrome P450 3A4 (Homo sapiens) (UniProt P08684); test: qHTS Assay for Inhibitors and Substrates of Cytochrome P450 3A4 (AID 884); also: series mostly up to about 57 µM; % is scaled to controls: 0 for no effect and ±100 for the full control effect; nearly all actives have a fitted effect of over 50% in size
Cytochrome P450 3A4 (Homo sapiens), sequence (P08684 whole entry, looked up): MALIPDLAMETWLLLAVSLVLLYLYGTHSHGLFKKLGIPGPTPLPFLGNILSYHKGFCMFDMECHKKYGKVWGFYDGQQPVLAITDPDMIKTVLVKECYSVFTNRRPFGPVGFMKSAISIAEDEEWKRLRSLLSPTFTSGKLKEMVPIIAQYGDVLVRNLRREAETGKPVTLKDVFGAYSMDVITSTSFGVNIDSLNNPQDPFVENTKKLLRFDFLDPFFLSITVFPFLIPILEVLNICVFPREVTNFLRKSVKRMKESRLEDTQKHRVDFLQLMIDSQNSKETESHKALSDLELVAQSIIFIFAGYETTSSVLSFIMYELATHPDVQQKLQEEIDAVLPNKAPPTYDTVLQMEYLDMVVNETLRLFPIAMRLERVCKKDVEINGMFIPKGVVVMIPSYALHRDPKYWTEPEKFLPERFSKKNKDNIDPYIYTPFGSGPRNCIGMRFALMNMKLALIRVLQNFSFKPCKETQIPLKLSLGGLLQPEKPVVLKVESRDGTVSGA
How it was run: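 20 nM human CYP3A4 with 25 uM Luciferin-PPXE (at KM) in 200 mM KPO4, preincubated 10 min with compound; NADPH regeneration started a 60 min RT reaction. Luciferin detected by luminescence, normalized to 57 uM ketoconazole as full inhibition.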

[13] = Confirmation and Secondary Assay for Modulators of Hemoglobin Beta Chain Splicing at IVS2 654 locus (AID 910);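 also: per-well total GFP intensity by laser scanning cytometry after 2-day treatment; % of control where 0% means no effect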
How it was run: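 HeLa cells stably carrying EGFP interrupted by mutant beta-globin IVS2-654 intron (CMV-driven) were treated with compound for 2 days at 37C; corrected splicing was scored as total peak GFP intensity per well (488 nm excitation, 500-520 nm emission).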

[14] = target: Cytochrome P450 2C9 (Homo sapiens) (UniProt P11712); test: qHTS Assay for Inhibitors and Substrates of Cytochrome P450 2C9 (AID 883); also: nearly all actives have a fitted effect of over 60% in size; also: potency is read from the fitted curve at half-maximal effect; as to activity change, negative = inhibition: % is scaled to controls: 0 for no effect and ±100 for the full control effect
Cytochrome P450 2C9 (Homo sapiens), sequence (P11712 whole entry, looked up): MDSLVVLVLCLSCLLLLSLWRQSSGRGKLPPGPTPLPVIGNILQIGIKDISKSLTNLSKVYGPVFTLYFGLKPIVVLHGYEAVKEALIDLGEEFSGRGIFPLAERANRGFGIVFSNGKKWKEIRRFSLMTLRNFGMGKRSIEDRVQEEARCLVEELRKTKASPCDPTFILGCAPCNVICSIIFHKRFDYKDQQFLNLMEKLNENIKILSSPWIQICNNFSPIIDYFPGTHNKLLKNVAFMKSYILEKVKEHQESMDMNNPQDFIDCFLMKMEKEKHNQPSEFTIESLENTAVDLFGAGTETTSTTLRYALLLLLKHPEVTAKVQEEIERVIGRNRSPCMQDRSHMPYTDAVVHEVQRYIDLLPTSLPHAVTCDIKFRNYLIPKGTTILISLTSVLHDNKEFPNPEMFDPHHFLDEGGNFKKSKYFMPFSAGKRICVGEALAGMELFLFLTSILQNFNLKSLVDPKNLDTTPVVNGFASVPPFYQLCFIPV
How it was run: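 A luminogenic readout tracked human CYP2C9 (10nM) converting deoxyluciferin (100uM, at KM) in 25mM KPO4 during 60 min at 37C with regenerated NADPH. Values normalized to 57uM sulphaphenazole as complete inhibition.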

[15] = qHTS Assay for Identification of Small Molecule Agonists for Hypoxia Response Element Signaling Pathway (AID 914; active = well fitted activation curve with a large enough effect in the signal ratio, with a control signal flat, not every such curve was filed as active; the % refers to the signal ratio; also: % of control where 0% means no effect); conditions: ME-180 (cervical carcinoma) HRE-bla reporter, beta-lactamase ratio, CoCl2, 17 h; stronger effect = higher value
How it was run: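 HRE-bla ME-180 cells with beta-lactamase reporter under hypoxia response element, compounds with EC50 CoCl2 for 17 hours at 37 C. CCF4 substrate, 460nm/530nm emission ratio gave %Activity; AC50 from titration series.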

[16] = target: Cytochrome P450 2C19 (Homo sapiens) (UniProt P33261); test: qHTS Assay for Inhibitors and Substrates of Cytochrome P450 2C19 (AID 899); also: % is scaled to controls: 0 for no effect and ±100 for the full control effect; nearly all actives have a fitted effect of over 60% in size
Cytochrome P450 2C19 (Homo sapiens), sequence (P33261 whole entry, looked up): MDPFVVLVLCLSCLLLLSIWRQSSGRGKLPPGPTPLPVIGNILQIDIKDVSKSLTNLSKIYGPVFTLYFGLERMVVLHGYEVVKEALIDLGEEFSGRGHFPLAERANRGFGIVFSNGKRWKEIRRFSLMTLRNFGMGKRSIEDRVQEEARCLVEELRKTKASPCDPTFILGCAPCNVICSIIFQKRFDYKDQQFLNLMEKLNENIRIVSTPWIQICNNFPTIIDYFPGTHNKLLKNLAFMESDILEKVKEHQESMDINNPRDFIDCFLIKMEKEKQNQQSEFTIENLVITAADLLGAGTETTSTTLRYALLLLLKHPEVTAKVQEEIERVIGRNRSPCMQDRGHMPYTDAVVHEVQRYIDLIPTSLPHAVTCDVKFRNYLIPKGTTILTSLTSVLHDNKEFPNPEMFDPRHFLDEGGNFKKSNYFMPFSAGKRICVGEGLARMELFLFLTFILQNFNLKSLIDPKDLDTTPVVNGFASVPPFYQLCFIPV
How it was run: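 NADPH-dependent conversion of Luciferin-H EGE (10uM, at KM) by 5nM enzyme in 50mM KPO4, 60 min at 37C following 10 min compound preincubation. Stopped with luciferin detection buffer; luminescence read after 20 min.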

[17] = target: Cytochrome P450 2D6 (Homo sapiens) (UniProt P10635); test: qHTS Assay for Inhibitors and Substrates of Cytochrome P450 2D6 (AID 891);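 also: luciferin methyl ether substrate demethylated by CYP2D6 with NADPH regeneration; % is scaled to controls: 0 for no effect and ±100 for the full control effect; nearly all actives have a fitted effect of over 60% in size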
Cytochrome P450 2D6 (Homo sapiens), sequence (P10635 whole entry, looked up): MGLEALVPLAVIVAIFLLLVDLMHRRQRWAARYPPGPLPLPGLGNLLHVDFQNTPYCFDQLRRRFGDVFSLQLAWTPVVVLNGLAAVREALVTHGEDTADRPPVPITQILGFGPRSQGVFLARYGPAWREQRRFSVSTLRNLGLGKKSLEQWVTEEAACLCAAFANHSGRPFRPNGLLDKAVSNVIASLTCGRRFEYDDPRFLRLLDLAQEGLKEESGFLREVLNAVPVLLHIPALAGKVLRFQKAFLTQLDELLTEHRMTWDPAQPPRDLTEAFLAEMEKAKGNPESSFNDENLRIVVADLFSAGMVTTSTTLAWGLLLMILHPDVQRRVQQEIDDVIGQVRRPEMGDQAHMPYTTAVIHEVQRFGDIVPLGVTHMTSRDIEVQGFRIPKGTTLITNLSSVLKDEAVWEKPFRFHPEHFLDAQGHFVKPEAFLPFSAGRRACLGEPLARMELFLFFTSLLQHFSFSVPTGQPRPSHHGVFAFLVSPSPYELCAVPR
How it was run: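 Human CYP2D6 (5 nM) with 30 uM Luciferin-ME EGE (at Km) in 100 mM KPO4, compound preincubated 10 min, then NADPH regeneration system for 60 min at room temperature. Luciferin read by luminescence; normalized to 1.43 uM quinidine.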

[18] = target: Cytochrome P450 3A4 (Homo sapiens) (UniProt P08684); test: qHTS Assay for Activators of Cytochrome P450 3A4 (AID 885); also: nearly all actives have a fitted effect of over 65% in size
How it was run: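 20nM CYP3A4 + 25uM Luciferin-PPXE (=KM), 200mM KPO4; cpd 10 min RT; NADPH regen, 60 min RT; stop w/ detection buffer, 20 min; luminescence. Normalized to 57 uM ketoconazole.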

CCCC(O)C(CC)CO (centres undefined)
inactive: outcome [1] | outcome [2] | outcome [3] | outcome [4] | outcome [5] | outcome [6] | outcome [7] | outcome [8] | outcome [9] | outcome [10] | outcome [11] | outcome [12]

Cc1[nH]c(C)c(Cl)c(=O)c1Cl
inactive: outcome [12] | outcome [13]

O=C(O)COC(=O)Cc1ccccc1Nc1c(Cl)cccc1Cl
active: Potency [14] 1.58 µM
inactive: activation [15] -4.27%

CC(=O)Nc1cccc(O)c1
inactive: outcome [1] | outcome [2] | outcome [3] | outcome [4] | outcome [5] | outcome [6] | outcome [7] | outcome [8] | outcome [9] | outcome [10] | outcome [11] | outcome [12] | outcome [13]

O=C(Cn1ccnc1[N+](=O)[O-])NCCO
inactive: outcome [12] | Potency [16] | outcome [13]

C=CCNC(N)=S
inactive: outcome [1] | outcome [2] | outcome [3] | outcome [4] | outcome [5] | outcome [6] | outcome [7] | outcome [8] | outcome [9] | outcome [10] | outcome [11] | outcome [12]

CC(=O)NS(=O)(=O)c1ccc(N)cc1
inactive: outcome [1] | outcome [2] | outcome [3] | outcome [4] | outcome [5] | outcome [6] | outcome [7] | outcome [8] | outcome [9] | outcome [10] | outcome [11] | outcome [13]

CC(=O)Nc1ccc(C(=O)O)cc1
inactive: outcome [1] | outcome [2] | outcome [3] | outcome [4] | outcome [5] | outcome [6] | outcome [7] | outcome [8] | outcome [9] | outcome [10] | outcome [11] | outcome [12]

O=C(O)CCCCC1CCSS1 (centres undefined)
inactive: outcome [1] | outcome [2] | outcome [3] | outcome [4] | outcome [5] | outcome [6] | outcome [7] | outcome [8] | outcome [9] | outcome [10] | outcome [11] | outcome [12] | outcome [13]

NC(=O)NC1NC(=O)NC1=O (centres undefined)
inactive: outcome [12] | outcome [13]

Cc1cc(=O)[nH]c(=S)[nH]1
inactive: outcome [1] | outcome [2] | outcome [3] | outcome [4] | outcome [5] | outcome [6] | outcome [7] | outcome [8] | outcome [9] | outcome [10] | outcome [11] | outcome [12] | outcome [13]

NS(=O)(=O)c1ccc(C(=O)O)cc1
inactive: Potency [14] | activity change, negative = inhibition [12] -0.84% [at 11.4 µM] | Potency [17] | Potency [16]

CC(=O)OCC(COC(C)=O)OC(C)=O
inactive: outcome [1] | outcome [2] | outcome [3] | outcome [4] | outcome [5] | outcome [6] | outcome [7] | outcome [8] | outcome [9] | outcome [10] | outcome [11] | outcome [12] | outcome [13]

O=C1C(c2[nH]c3ccccc3c2O)=Nc2ccccc21
inactive: outcome [1] | outcome [2] | outcome [3] | outcome [4] | outcome [5] | outcome [6] | outcome [7] | outcome [8] | outcome [9] | outcome [10] | outcome [11] | outcome [12]

C[n+]1ccccc1/C=N/O
inactive: outcome [12] | outcome [13]

Cc1cccc(Nc2ccccc2C(=O)O)c1C
active: Potency [14] 7.94 µM
inactive: outcome [12] | outcome [13]

CC1CC(OC(=O)c2ccccc2O)CC(C)(C)C1 (centres undefined)
inactive: outcome [1] | outcome [2] | outcome [3] | outcome [4] | outcome [5] | outcome [6] | outcome [7] | outcome [8] | outcome [9] | outcome [10] | outcome [11] | outcome [13]

Cc1cc(C)nc(NS(=O)(=O)c2ccc(N)cc2)n1
inactive: outcome [1] | outcome [2] | outcome [3] | outcome [4] | outcome [5] | outcome [6] | outcome [7] | outcome [8] | outcome [9] | outcome [10] | outcome [11] | outcome [18] | outcome [13] | activation [15] -4.03%

C=CCSCC1Nc2cc(Cl)c(S(N)(=O)=O)cc2S(=O)(=O)N1 (centres undefined)
inactive: outcome [18]

COc1ccc2cc(CCC(C)=O)ccc2c1
inactive: outcome [18]

CC(=O)N[C@@H](CC(C)C)C(=O)O
inactive: activation [15] -5.35%

Reference: PubChem BioAssay (NCATS)
